Rows were chosen to be rich in hits. Some 11% of all compounds tested hit in one or more screens of this group.
Pf growth 48h: P. falciparum growth inhibition at 48 hours (one generation); P. falciparum luciferase growth in erythrocytes, 48 h; Potency, µM (top dose mostly 28.7 µM), inactives show at the top dose activity change, negative = inhibition, usual class: inhibitors; actives 5.9% (n = 310,000)
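In quantitative HTS format, infected erythrocytes bearing luciferase-reporter parasites were treated for a single generation at 37 C. Luminescence after adding detection reagent served as the growth measure.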
HCV inh: HCV inhibition. AID 651820. Potency, µM (highest dose often 41.8 µM), for the others: top-dose activity change, negative = inhibition, hits mostly inhibitors. Huh7.5.1 HCVcc-Cre infection, luciferase reporter, 44 h. actives 3.4% (n = 340,000)
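After 44 h co-culture of compound, cells and HCVcc-Cre (~0.5 moi), substrate is added for 15 min at room temperature and luciferase measured over 15 sec. Cells were seeded at 1,000/well and pre-cultured 4 h.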
Pf growth 96h: inhibits malaria parasite growth, 96 h. P. falciparum luciferase reporter growth, 96 h. Potency, µM (titrated, usually from 28.7 µM), for inactives: at the top dose activity change, negative = inhibition, usual class: inhibitors. actives 6.9% (n = 320,000). AID 504834
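P. falciparum expressing integrated firefly luciferase grown in erythrocytes (2% hematocrit, 0.05% parasitemia final) with compounds for 96 hours at 37 C, 5% CO2. Growth inhibition read as loss of luminescence after adding luciferase detection reagent.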
AMA1-RON2 inh: inhibitors of Plasmodium falciparum AMA1-RON2 interaction | AlphaScreen AMA1-biotinylated RON2 peptide binding | Potency, µM (series often up to 58.2 µM), inactives show at the top dose activity change, negative = inhibition, most hits filed as inhibitors | actives 0.2% (n = 360,000);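 further: 0% = vehicle wells and -100% = peptide control; nearly all actives have a fitted effect of over 45% in size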
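AMA1 (3D7) with his tag at 25 nM final met compounds first, then biotinylated RON2 peptide at 25 nM; detection used donor plus acceptor beads, 10 µg/mL apiece, read by AlphaScreen after 30 min at room temperature.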
An asterisk follows results filed as active; ? = inconclusive; / = not tested or not shown; ! = not confirmed by another sample; [ ] = another dose, or the depositor's remark. The call rests on the fitted dose curve; in most records, active means well fitted curve in the direction sought with a large enough effect; inconclusive means small, poorly fitted or top-dose-only effect, or another doubt; inactive means no such curve, though single readings can be large; an effect the other way counts as inactive or inconclusive. Unless noted, on the % scale 0 is the no-effect control and ±100 the full control effect; potency means the concentration at half of the fitted maximal effect.

SMILES	Pf growth 48h	HCV inh	Pf growth 96h	AMA1-RON2 inh
COc1ccc(-c2nc(CN3CCN(c4cc(C)nc(C)c4)CC3)c(C)o2)c2ccccc12	38.5%	?	?	-13.1%
COc1ccc(C2/C=C\CN(Cc3ccc(N(C)C)cc3)CC(=O)N2Cc2ccc(F)cc2)cc1 (stereo not given)	?	-3.9%[8.37 µM]	?	15.8µM*
CCOC(=O)C1CCCN(C(=S)Nc2cccc(Cl)c2C)C1 (stereo not given)	23.5%	7.1%	?	-11.6%
CN(Cc1nc(Cc2ccccc2F)no1)Cc1cccc2ncccc12	?	11.2µM*	-17.8%	2.4%
CC(C)CC1NC(=S)N(Cc2ccccc2)C1=O (stereo not given)	?	?	9.28µM*	56.6%
COc1cc(OC)c2c(-c3ccccc3)cc(=O)oc2c1C(CCN1CCOCC1)c1ccc(N(C)C)cc1 (stereo not given)	/	?	/	28.2µM*
COc1ccc(CNc2ncc(-c3ccc(Cl)cc3)n2C)c(OC)c1OC	-25.8%	-15.9%	2.94µM*	?
O=C1CN(C(=O)COC(=O)c2ccccc2NC(=O)c2ccco2)c2ccccc2N1	-10.4%	4.4%	13.1µM*	-3.3%
Cc1ccnc(NS(=O)(=O)c2ccc(NC(=O)C(C)(C)C)cc2)n1	1.85µM*	-3.1%	48.1%	-12.2%
Cc1c(/C=N/NC(=O)CNc2ccccc2)c2ccccn2c1C(=O)c1ccc(Cl)cc1	3.29µM*	-42.0%	3.29µM*	-11.7%
COc1ccc(C(=O)N2CCN(S(=O)(=O)c3ccc4c(c3)OCCO4)CC2)cc1OC	?	0.6%	-3.7%	0.0%
COc1ccccc1NS(=O)(=O)c1cccc(C(=O)NCC(c2ccco2)N2CCCCC2)c1 (stereo not given)	5.22µM*	?	?	27.8%
Cc1nc2c(=O)n(C)c(=O)nc-2n(C)n1	0.329µM*	0.562µM*	-9.4%	-22.5%
O=C(c1cc(-c2ccncc2)nc2ccccc12)N1CCN(c2ccc(N3CCOCC3)nn2)CC1	11.7µM*	/	?	5.1%
COc1ccc(NS(=O)CCCc2ccccc2)cc1 (stereo not given)	/	/	/	-14.6%
COc1ccc(-c2cc(-c3ccc(OC)cc3)[nH]n2)cc1	/	?	-15.4%	-4.0%
O=C(CCC(=O)N/N=C/c1c[nH]c2ccccc12)NCc1ccccc1	1.0%	30.0%	?	5.3%[2.32 µM]
CN(CCOc1ccc(Cl)c(Cl)c1)Cc1ccccc1	7.1%	-7.0%	?	?
COCCNC(=O)C1CCCN(Cc2ccc(-c3ccccc3)cc2)CC1 (stereo not given)	/	/	/	-2.0%
O=C(CNC(=O)Cc1ccc(Cl)cc1)NCc1ccco1	6.3%	18.3%	-22.1%	17.6%
CCC1Oc2ccc(C)cc2N(CC(=O)N(Cc2cccnc2)Cc2cccc(F)c2)C1=O (stereo not given)	11.7µM*	19.5%	97.8%	25.4%
COc1ccc(OC)c(-c2cc(C(=O)Nc3ccc(F)cc3F)no2)c1	-3.2%	2.9%	5.0%	0.6%
Cc1cccc(/C=N\N=C\c2cccc(C)c2)c1	?	8.8%	7.38µM*	3.6%
O=C(NCC(=O)N(c1cccnc1)C(C(=O)NC1CCCC1)c1cccs1)c1ccco1 (stereo not given)	?	14.4%	?	14.1%
CCOc1cc(C)c(S(=O)(=O)Nc2ccc3cn[nH]c3c2)cc1C	?	10µM*	?	-2.8%
SMILES	Pf growth 48h	HCV inh	Pf growth 96h	AMA1-RON2 inh
COc1ccc(N(C(C)=O)S(=O)(=O)c2cc(OC)ccc2OC)cc1	-21.8%	-3.5%	8.28µM*	-3.6%
COc1ccc(CCC(=O)OCC(=O)Nc2sccc2C(N)=O)cc1	?	2.1%	8.2%	-10.4%
CC1=C(CC(=O)c2ccc(Cl)cc2)C(=O)c2ccccc2C1=O	0.165µM*	4.47µM*	?	11.9µM*
COc1ccc(CNc2ncnc3cc(Cl)ccc23)cc1OC	11.4%	?	5.9%	0.6%
C[C@H]1CN([C@@H](C)CO)C(=O)Cc2cc(NS(=O)(=O)c3cn(C)cn3)ccc2O[C@@H]1CN(C)C(=O)Nc1ccc(F)cc1	/	-4.7%	/	-4.9%
CC(OC(=O)CN1C(=O)c2ccccc2C1=O)C(=O)NC1CCCCC1C (stereo not given)	60.2%	4.3%	47.0%	-9.6%
COc1ccc(-c2c(-c3ccsc3)oc3ccc(N4CCOCC4)cc23)cc1	/	-26.4%	/	-9.4%
CCCn1c(=O)[nH]c(=O)c2c(C(=O)OCC)cc(-c3cccs3)nc21	?	?	?	-6.6%
O=C(NCCc1c[nH]c2ccccc12)c1cc(S(=O)(=O)N2CCCCC2)ccc1N1CCOCC1	7.38µM*	13.6%	65.6%	-13.4%
CN(C(=O)c1ccc(NC(=O)Cc2cccc(NC(=O)C3CCCN(C(=O)C4CCCC4)C3)c2)cc1)C1CCCC1 (stereo not given)	11.7µM*	-11.8%	3.7µM*	-3.9%
COc1ccc(C(C(=O)NCc2ccccc2)N(Cc2ccco2)C(=O)c2snc(C(N)=O)c2N)cc1OC (stereo not given)	10.4µM*	?	13.6%	-9.5%
CCOC(=O)c1sc(NC(=O)Nc2ccc(Cl)cc2)cc1C	4.15µM*	?	?	-6.2%
O=C(NCCc1ccccc1)C1CCN(S(=O)(=O)N2CCC3(CC2)OCCO3)CC1	-14.2%	19.9%	54.6%	11.6%
CCOC(=O)c1c(C)n(C)c2ccc(OC)c(NC(=O)CN3CCC(C(=O)OCC)CC3)c12	?	-17.7%	3.29µM*	10.6%
CC1=CC(C)(C)N2C(=O)C3(C(C#N)=C(N)Oc4cc(C)oc(=O)c43)c3cccc1c32 (stereo not given)	?	?	14.7µM*	-7.7%
CCn1nc(C(=O)OCC(=O)N(CCC#N)c2ccccc2)c2ccccc2c1=O	-19.6%	21.7%	-21.2%	-2.1%[11.6 µM]
Cc1ccc(S(=O)(=O)N2CCN(C(=O)N(C)C)CC2)cc1C	-8.3%	?	/	-0.9%
CCCC(C(=O)N(C)CC(=O)Nc1ccc(N2CCOCC2)cc1)c1ccccc1 (stereo not given)	15.0%	4.9%	?	36.5%
COc1cc2c(cc1OC)C(C)N(CC(=O)Nc1ccc(S(=O)(=O)N3CCCC3)cc1)CC2 (stereo not given)	11.7µM*	?	?	-14.1%
COc1cc2c(cc1OC)CN(c1ccc3ccccc3n1)CC2	11.7µM*	12.6µM*	?	-21.1%
CCC(C(=O)NCc1ccccc1OC)c1ccccc1 (stereo not given)	28.1%	18.8%	?	12.6%
O=C(CSc1ccccc1[N+](=O)[O-])NC1CCS(=O)(=O)C1 (stereo not given)	5.3%	24.0%	?	0.6%
CCN(Cc1ccccc1)c1ccccc1	/	9.8%	/	4.5%
COc1cnc(SCCC(F)=C(F)F)[nH]c1=O	9.4%	4.6%	?	8.9%
c1ccc2c(c1)CC1(CCCCC1)n1nnnc1-2	-9.9%	-8.4%	-23.9%	?
CC(C)CNC(=O)COc1ccc(Sc2ccc(OCC(=O)NCC(C)C)cc2)cc1	?	?	?	12.7%
Cc1cc(C)c2c(N)c(C(=O)c3ccccc3)oc2n1	16.1%	/	2.33µM*	30.8%
Cc1cccnc1Nc1nc(-c2ccccc2)cs1	-42.5%	15.8µM*	4.9%	-0.1%
CCOc1cc(CNC(C)(C)CO)cc(Br)c1OCc1ccc(Cl)cc1Cl	?	2.82µM*	9.28µM*	1.5%

High-throughput results: PubChem BioAssay, National Center for Advancing Translational Sciences (NCATS)
